# Pf apPOL block = Pf-apPOL DNA polymerase inhibition | Recombinant Pf-apPOL, molecular beacon fluorescence, 1.5 h | inhibition, % at 10 µM | 0.25% of 210,000 active | AID 1794808
# mHTT CaM bind = inhibitors of human mutant huntingtin-calmodulin interaction; P42858; AlphaScreen His-mHTT/GST-CaM binding, luminescence; inhibition, % at 15 µM; 3.6% of 190,000 active;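 note: 0% = both proteins with DMSO and 100% = one protein alone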
# An asterisk follows results filed as active; i = inactive; . = no result given. Shown are actives, neighbours in structure and some others; about 3.6% of the full set was active somewhere. Cut-off read from the data, not from the text of the source: active = inhibition above about 50%; inactive = the rest.
SMILES,Pf apPOL block,mHTT CaM bind
Cc1ccc(N2COc3ccc(Cl)cc3C2)cc1,-4.9,64.0*
C=CCn1c(-c2ccccc2)csc1=Nc1cccc([N+](=O)[O-])c1,-1.5,4.0
Cc1nnc(N2C(=O)C(O)=C(C(=O)c3ccco3)C2c2ccc(Br)cc2)s1 (stereo not drawn),-7.2,21.7
Cc1cccc(NC(c2cccc(O)c2)c2ccc3ccc(C)nc3c2O)n1 (stereo not drawn),-12.5,89.0*
O=C1C(=O)N(Cc2c(F)cccc2Cl)c2ccc(Br)cc21,0.1,66.0*
Oc1ccc(Br)cc1C=Nc1ccc(Cl)cn1,.,-3.4
Cc1ccc(O)c(CN2CCCn3cccc3C2c2cccc(O)c2)c1 (stereo not drawn),-3.9,100.3*
COc1cccc(C2CC(c3ccc(Br)cc3)=NN2C(=O)c2ccncc2)c1OC (stereo not drawn),-4.8,61.0*
CCCC1CCC2(CCCN2CCOC(=O)Nc2ccc(Br)cc2)CC1 (stereo not drawn),-9.7,95.9*
Cc1ccc(S(=O)(=O)N2CCCC(C)(C(=O)NCc3ccc(F)cc3)C2)c(C)c1 (stereo not drawn),-13.4,29.0
CCCC(=O)Nc1ccc(NC(=O)COc2ccc(Cl)cc2Cl)cc1,6.0,8.6
Cc1ccc(OCc2nnc(SCC(=O)NCc3ccccc3)o2)cc1,-3.4,-1.4
CN(CCc1ccccn1)Cc1ccccc1,1.1,-3.1
Cc1noc(CNC(=O)C2CCN(C(=O)c3ccc(S(=O)(=O)N(C)C)cc3)CC2)n1,-10.0,-15.2
CC(=O)N(CN1C(=O)c2ccc([N+](=O)[O-])cc2C1=O)c1ccc(Oc2ccc(Cl)cc2)cc1,91.7*,3.0
CCOC(=O)c1c(C(C)(C)C)oc2cc(Br)c(OCc3ccc(C(=O)OC)cc3)cc12,-4.4,-2.3
CCCCCC(=O)Nc1ncc2c(n1)CC(c1cc(OC)c(OC)c(OC)c1)CC2=O (stereo not drawn),81.7*,0.0
CC1CCCN(c2nc(-c3ccc([N+](=O)[O-])cc3)nc3ccccc23)C1 (stereo not drawn),-0.4,59.7*
Cc1nc2ccccn2c1-c1csc(NCc2ccccc2)n1,-3.3,36.0
OCCn1c(-c2ccc(Cl)c(Cl)c2)csc1=Nc1ccccc1,13.9,100.0*
CCN(CC)CC(=O)N1c2ccccc2Sc2ccc(Cl)cc21,-3.7,16.0
Cn1nc(COCc2ccccc2)c2c1CCN(S(=O)(=O)c1ccc(F)cc1)C2,1.6,29.8
CCC(C)(C)C(=O)N1CCC(CCOCc2ccccc2F)CC1,-3.3,-16.5
CCCCCCN1C[C@H](n2cc(C3CC3)nn2)[C@@H](O)C[C@@H]1c1ccc(C)cc1,-2.4,77.3*
O=C(NCC1(c2cccs2)CC1)C(=O)Nc1ccc(OC(F)(F)F)cc1,3.8,-5.8
SMILES,Pf apPOL block,mHTT CaM bind
O=S(=O)(c1ccccc1)c1nc(-c2ccccc2)oc1N1CCOCC1,-2.9,1.0
Cc1ccc2[nH]c3nc(NN)nnc3c2c1,-6.3,46.6
COc1ccc(OC)c(Nc2nc(-c3cccc([N+](=O)[O-])c3)cs2)c1,2.7,4.5
Cc1cccc(NC(=O)N2CCOCC2)c1C,1.1,-8.3
CCSc1ccccc1C(=O)Nc1cccc2ccc(OC)nc12,-3.9,-51.5
CCC(=O)N1N=C2c3cc(OC)ccc3CCC2C1c1cccc([N+](=O)[O-])c1 (stereo not drawn),5.5,3.0
CC(=O)N1CCCC1c1nc2cc(-c3ccc(F)cc3F)ccc2o1 (stereo not drawn),-3.9,41.9
Brc1ccc2c(c1)C1C=CCC1C(c1ccncc1)N2 (stereo not drawn),-6.7,95.0*
O=C1CC(C(=O)N2CCc3ccccc3C2)CN1CCc1c[nH]c2ccc(Cl)cc12 (stereo not drawn),3.1,65.0*
Cc1ccccc1NS(=O)(=O)c1cc2c(s1)CCN(C(=O)C1CCC1)C2,-0.2,10.3
CCOc1ccc(NC(=O)CN2CCc3ccccc3C2C(=O)N2CCC(C)CC2)cc1 (stereo not drawn),-2.9,13.4
Brc1ccc2[nH]c3nc4ccccc4nc3c2c1,0.7,-3.0
COCCN=C1Nc2ccccc2CNC12CCNC2 (stereo not drawn),5.0,10.6
COc1cc(-c2c(CCO)sc3ccccc23)cc(OC)c1OC,-13.4,97.0*
Cn1nc(C(=O)NCc2ccc(F)cc2)c2c1CCN(C(=O)c1c(F)cccc1F)C2,-13.9,8.7
CCOc1ccccc1C1N(c2ccc(F)cc2)C(=O)C2CCCN21 (stereo not drawn),-1.3,1.1
CCn1c(C2CCN(Cc3ccc(F)cc3)C2)nc2cccnc21 (stereo not drawn),-8.4,11.7
CCc1ccc(C2Nc3ccccc3NC3=C2C(=O)CC(c2ccc(OC)c(OC)c2)C3)cc1 (stereo not drawn),-15.6,43.0
O=C(Cc1csc(NC(=O)c2ccsc2)n1)Nc1nc2c(s1)CCCC2,-7.3,-0.4
Cc1nc(COc2ccc(C(N)=NO)cc2)cs1,0.1,.
Cc1ccc(NC(=O)Cn2c3ccccc3c(=O)c3cc([N+](=O)[O-])ccc32)cc1F,5.0,14.0
CC1(C)Oc2ccc(Br)cc2O1,.,5.0
